Counter-ions that a name gives are not always drawn.
Columns and labels:
Assay in all cases: cell proliferation relative to vehicle (% of vehicle); higher = less growth inhibition
Details in all cases: 72 h
[1] = system: U2932 TK216-resistant clone 2
Procedure, shortened: (§1)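 A targeted inhibitor library of 348 compounds was tested on the ABC-DLBCL line U2932, both parental and two clones made resistant to an ETS-targeting agent by repeated exposure over almost a year. Cells were grown at 37°C and 5% CO2 in medium with 10% FBS, then treated at 500 nM or 50 nM for 72 h. MTT was added for 4 h, stopped with 25% SDS, and absorbance was read on a Cytation 3. Proliferation is reported as percent of proliferating cells relative to vehicle (DMSO).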

[2] = system: U2932 TK216-resistant clone 3
Procedure, shortened: as §1

U2932 parental = system: U2932 parental
Procedure, shortened: as §1

| Structure (SMILES) | cell proliferation ([1]; 50 nM) | cell proliferation ([1]; 500 nM) | cell proliferation ([2]; 50 nM) | cell proliferation ([2]; 500 nM) | cell proliferation (U2932 parental; 50 nM) | cell proliferation (U2932 parental; 500 nM) |
| --- | --- | --- | --- | --- | --- | --- |
| Cn1cc(C2=C(c3cn(C4CCN(Cc5ccccn5)CC4)c4ccccc34)C(=O)NC2=O)c2ccccc21 | 110 | 103 | 99.8 | 97.1 | 103 | 107 |
| CC(O)(CS(=O)(=O)c1ccc(F)cc1)C(=O)Nc1ccc(C#N)c(C(F)(F)F)c1 (centres undefined) [Bicalutamide] | 109 | 104 | 103 | 97.8 | 102 | 96.5 |
| O=C(O)C(=O)c1cn(Cc2ccccc2)c2ccc(-c3ccc(OC(F)(F)F)cc3)cc12 [Tiplaxtinin (PAI-039)] | 99.5 | 93.1 | 100 | 98.5 | 102 | 99.3 |
| C/C(=C\c1csc(C)n1)[C@@H]1C[C@@H]2O[C@@H]2CCC[C@H](C)[C@H](O)[C@@H](C)C(=O)C(C)(C)[C@@H](O)CC(=O)O1 [Epothilone A] | 12.4 | 10 | 7.03 | 9.75 | 9.49 | 10.1 |
| O=S(=O)(CC1CS1)c1ccc(Oc2ccccc2)cc1 (centres undefined) | 102 | 97.6 | 98.2 | 104 | 95.5 | 99.7 |
| Cn1c(CCCC(=O)O)nc2cc(N(CCCl)CCCl)ccc21 [Bendamustine HCl] | 111 | 108 | 102 | 102 | 99.3 | 90.2 |
| CC1=C(O)C(=O)C=C2C1=CC=C1[C@@]2(C)CC[C@@]2(C)[C@@H]3C[C@](C)(C(=O)O)CC[C@]3(C)CC[C@]12C [Celastrol] | 77.9 | 18.8 | 85 | 27.8 | 80.6 | 24.1 |
| O=P1(NCCCl)OCCCN1CCCl (centres undefined) [Ifosfamide] | 108 | 107 | 102 | 103 | 103 | 93.4 |
| COc1cc2c(cc1OC)C1CC(=O)C(CC(C)C)CN1CC2 (centres undefined) [Tetrabenazine (Xenazine)] | 101 | 96.2 | 106 | 107 | 103 | 93.2 |
| Cc1sc2c(c1C)C(c1ccc(Cl)cc1)=N[C@@H](CC(=O)OC(C)(C)C)c1nnc(C)n1-2 | 91 | 58.9 | 77.2 | 57.4 | 92.1 | 55.1 |
| COc1ccc(C[C@H]2NC[C@H](O)[C@H]2OC(C)=O)cc1 [Anisomycin] | 55.2 | 25.4 | 69 | 29.3 | 66.9 | 20.5 |
| O=C(O)CCCc1ccc(N(CCCl)CCCl)cc1 [Chloroambucil] | 101 | 99.4 | 98.4 | 101 | 99.7 | 98.7 |
| CC(=O)OC(C)(C)/C=C/C(=O)[C@](C)(O)[C@H]1[C@H](O)C[C@@]2(C)[C@@H]3CC=C4[C@H](C[C@H](O)C(=O)C4(C)C)[C@]3(C)C(=O)C[C@]12C [Cucurbitacin B] | -2.74 | -3.79 | 0.167 | -2.48 | -0.672 | -0.512 |
| N[C@@H]1C[C@H]1c1ccccc1 [Tranylcypromine (2-PCPA) HCl] | 108 | 107 | 111 | 102 | 101 | 100 |

From the supplement of paper PMC13172266
